The results in this text go back to PubChem BioAssay.

The source made the active and inactive calls. Unless noted, how the calls were made is not given here.

A short description of experiment [1]: compounds binding Alexa647 anti-His antibody – biochemical, small-molecule microarray, 635 nm fluorescence, artefact control for SMM control protein annotation, primary screen (AID 1128).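 Further: score merges feature fluorescence with signal-to-noise for each printed compound spot.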 The conditions noted are these: higher = more signal.
Experiment [2] relates to Human papillomavirus type 1a E7 protein (residues 1-88). Kind of experiment: HPV1a E7 small-molecule binders, primary screen, biochemical, small-molecule microarray, residues 1-88, 635 nm (AID 1129). The conditions noted are these: small-molecule microarray binding, fluorescence 635 nm; higher = more signal.
Experiment [3] deals with Focal adhesion kinase 1 (Homo sapiens) (UniProt Q05397). As to the kind of experiment: PTK2 protein binding on printed compound slides – biochemical, small-molecule microarray, 635/667 nm fluorescence, BSA, DTT, primary screen (AID 1130).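 Further: composite of spot emission at 667 nm and signal to noise over triplicate slides.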 As to conditions: 635 nm fluorescence, higher = more signal.
The test system of experiment [4] is Fibrinogen (Alexa647-labelled). Kind of experiment: Alexa647-fibrinogen binding to printed small molecules – biochemical, small-molecule microarray, 635/667 nm fluorescence, artefact control for SMM control-protein annotation, profiling panel (AID 1131).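 Further: z-score merges 667 nm fluorescence with per-spot signal-to-noise over triplicate slides.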 The conditions noted are these: fibrinogen-A647 binding fluorescence, higher = more signal.
In experiment [5] the target is Follistatin (Homo sapiens) (UniProt P19883). Kind of experiment: FST protein binding to printed compounds – biochemical, small-molecule microarray, 635/667 nm fluorescence, primary screen (AID 1132). As to conditions: 635 nm fluorescence, higher = more signal.
In experiment [6] the target is Fibroblast growth factor 2 (Homo sapiens) (UniProt P09038). As to the kind of experiment: basic fibroblast growth factor binding to printed compounds – biochemical, small-molecule microarray, 635/667 nm fluorescence, primary screen (AID 1133). As to conditions: FGF2, fluorescence 635/667, higher = more signal.
A short description of experiment [7]: JC-1 mitochondrial potential readout, lung cancer cells – cell-based, A549, JC-1 fluorescence, basal, 24 h, 100 nL, profiling panel (AID 1138).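 Further: A549 lung adenocarcinoma cells under basal conditions with no added stimulus; test concentration not given here.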 As to conditions: higher = more signal.
In another experiment the test system is Lefty1. As to the kind of experiment: Lefty1 protein binding to printed compounds – biochemical, small-molecule microarray, 635/667 nm fluorescence, primary screen (AID 1139). The conditions noted are these: fluorescence 635/667, higher = more signal.
Experiment [8] has as its system wheat germ agglutinin (Triticum aestivum), Alexa647-labelled. As to the kind of experiment: Alexa647-WGA lectin binding to printed small molecules – biochemical, small-molecule microarray, 635/667 nm fluorescence, artefact control for SMM control-protein annotation, profiling panel (AID 1140).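 Further: score merges 667 nm feature emission with signal to noise over triplicate slides.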 The conditions noted are these: WGA-A647 binding, 635 nm fluorescence, higher = more signal.

Experiment [9] has as its target Luciferin 4-monooxygenase (Photinus pyralis) (UniProt P08659). As to the kind of experiment: inhibition of purified Photinus pyralis luciferase – biochemical, luminescence, purified enzyme, 2006 set, primary screen (AID 1141).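 Further: cell-free assay with purified firefly luciferase at 100 ng per well in PBS; test concentration not given here.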 As to conditions: purified firefly luciferase, SteadyGlo luminescence, 30 min; higher = more signal, called active from +8 up or from −8 down.

For experiment [10], the system named is Wnt5a (protein binding on small-molecule microarray). As to the kind of experiment: small molecules binding Wnt5a protein – biophysical, small-molecule microarray, 635/667 nm fluorescence, primary screen (AID 1142).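 Further: fluorescence read at 667 nm with signal to noise per printed feature.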 The conditions noted are these: 635 nm fluorescence, higher = more signal.
Experiment [11] is described as follows: ATP-based viability of Huh7 replicon cells – cell-based, CellTiter-Glo luminescence, basal, 48 h, cytotoxicity control for HCV replication inhibitor project, primary screen (AID 1143).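 Further: Huh7 hepatoma cells carrying a hepatitis C replication reporter with no stimulus; test concentration not given here.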 The conditions noted are these: higher = more signal, called active from +8 up or from −8 down. (In general: A replicon is a self-replicating genome or part of one, used to study replication in cells.)

Experiment [12] is described as follows: Pseudomonas biofilm growth suppression – PAO1 strain, BacTiter-Glo luminescence, LB-PBS, primary screen (AID 1144). As to conditions: P. aeruginosa PAO1 biofilm, 12 h, higher = more signal.
A short description of experiment [13]: basal CRE-LacZ reporter activity in PC12 – cell-based, unstimulated, primary screen (AID 1145). The conditions noted are these: no forskolin, luminescence, 4.5 h, higher = more signal, called active from +8 up or from −8 down.
The nature of experiment [14]: forskolin-driven CRE-LacZ activity in PC12 – cell-based, CRE-LacZ reporter, forskolin-stimulated, primary screen (AID 1146).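 Further: PC12 cells with 6xCRE LacZ reporter stimulated by forskolin 10 µM; beta-galactosidase reporter signal reflecting CREB driven transcription.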 The conditions noted are these: luminescence, 4.5 h, higher = more signal, called active from +8 up or from −8 down.
For experiment [15], the target named is Streptavidin (Streptomyces avidinii) (UniProt P22629). Kind of experiment: compounds binding control protein streptavidin – biophysical, small-molecule microarray, 635/667 nm fluorescence, artefact control for SMM compound annotation, primary screen (AID 1147).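 Further: signal reflects streptavidin binding to arrayed compounds as a control protein.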 As to conditions: higher = more signal.
Experiment [16] can be described thus: probe aInhba binding on compound microarray – biochemical, small-molecule microarray, 635/667 nm fluorescence, primary screen (AID 1148).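 Further: score merges 667nm spot fluorescence with signal-to-noise for antibody binding to printed compounds.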 As to conditions: higher = more signal.
Experiment [17] has as its target Torsin-1A (Homo sapiens) (UniProt O14656). As to the kind of experiment: TOR1A wild-type binding on microarray – cell lysate, small-molecule microarray, lysate, 635/667 nm, primary screen (AID 1149). The conditions noted are these: COS7 hTOR1A-WT lysate, 635 nm fluorescence, higher = more signal.
The target is the same in experiment [18]. Kind of experiment: torsin A mutant lysate binding on microarrays – cell lysate, small-molecule microarray, COS7 lysate, 635/667 nm fluorescence, primary screen (AID 1150).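 Further: score pools 667 nm emission and signal to noise measuring lysate protein binding.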 As to conditions: COS7 hTOR1A mutant lysate, 635 nm fluorescence, higher = more signal.
Experiment [19] concerns Sonic hedgehog protein (Shh). As to the kind of experiment: Sonic hedgehog microarray binding compounds – biochemical, small-molecule microarray, 635/667 nm fluorescence, primary screen (AID 1151).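 Further: Shh protein binding to compounds spotted on small-molecule microarray slides; score combines spot fluorescence intensity with signal-to-noise across triplicate slides.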 The conditions noted are these: 635 nm fluorescence, higher = more signal.

Chain of Fibroblast growth factor 2 (Homo sapiens) (P09038 whole entry, looked up): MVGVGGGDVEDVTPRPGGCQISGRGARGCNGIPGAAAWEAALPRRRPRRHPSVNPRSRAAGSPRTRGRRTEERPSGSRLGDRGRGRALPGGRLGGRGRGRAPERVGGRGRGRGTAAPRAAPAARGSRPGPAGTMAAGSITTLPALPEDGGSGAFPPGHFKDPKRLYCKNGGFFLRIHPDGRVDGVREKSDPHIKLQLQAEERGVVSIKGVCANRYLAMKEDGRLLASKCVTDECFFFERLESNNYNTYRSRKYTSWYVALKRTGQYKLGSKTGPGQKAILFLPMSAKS
Chain of Streptavidin (Streptomyces avidinii) (P22629 whole entry, looked up): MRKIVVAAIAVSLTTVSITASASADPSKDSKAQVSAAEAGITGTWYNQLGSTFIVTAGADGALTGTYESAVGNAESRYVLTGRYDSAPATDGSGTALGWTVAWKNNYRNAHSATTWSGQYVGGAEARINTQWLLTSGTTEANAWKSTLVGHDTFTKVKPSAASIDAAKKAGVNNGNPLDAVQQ
Chain of Luciferin 4-monooxygenase (Photinus pyralis) (P08659 whole entry, looked up): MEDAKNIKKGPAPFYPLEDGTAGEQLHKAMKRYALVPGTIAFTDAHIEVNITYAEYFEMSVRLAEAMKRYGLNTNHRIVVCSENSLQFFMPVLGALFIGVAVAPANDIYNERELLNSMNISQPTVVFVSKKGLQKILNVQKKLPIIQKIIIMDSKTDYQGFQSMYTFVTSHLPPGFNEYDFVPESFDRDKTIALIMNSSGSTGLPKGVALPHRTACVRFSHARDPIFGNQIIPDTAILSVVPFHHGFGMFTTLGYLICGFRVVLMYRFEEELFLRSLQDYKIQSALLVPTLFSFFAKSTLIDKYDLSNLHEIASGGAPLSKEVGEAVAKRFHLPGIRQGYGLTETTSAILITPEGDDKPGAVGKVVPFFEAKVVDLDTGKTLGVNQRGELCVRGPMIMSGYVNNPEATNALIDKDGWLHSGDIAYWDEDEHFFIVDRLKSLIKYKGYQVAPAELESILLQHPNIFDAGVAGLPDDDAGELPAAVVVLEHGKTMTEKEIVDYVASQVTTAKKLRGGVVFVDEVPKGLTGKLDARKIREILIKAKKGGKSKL
Chain of Follistatin (Homo sapiens) (P19883 whole entry, looked up): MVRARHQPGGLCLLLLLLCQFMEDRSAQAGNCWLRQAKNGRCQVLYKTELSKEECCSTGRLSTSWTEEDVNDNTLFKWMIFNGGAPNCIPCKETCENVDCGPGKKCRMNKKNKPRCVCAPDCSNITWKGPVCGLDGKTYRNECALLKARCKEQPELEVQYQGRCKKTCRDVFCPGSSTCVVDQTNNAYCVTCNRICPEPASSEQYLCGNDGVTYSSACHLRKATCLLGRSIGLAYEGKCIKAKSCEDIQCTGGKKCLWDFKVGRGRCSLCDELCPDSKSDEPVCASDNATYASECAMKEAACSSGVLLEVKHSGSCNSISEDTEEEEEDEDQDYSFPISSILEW
Chain of Focal adhesion kinase 1 (Homo sapiens) (Q05397 whole entry, looked up): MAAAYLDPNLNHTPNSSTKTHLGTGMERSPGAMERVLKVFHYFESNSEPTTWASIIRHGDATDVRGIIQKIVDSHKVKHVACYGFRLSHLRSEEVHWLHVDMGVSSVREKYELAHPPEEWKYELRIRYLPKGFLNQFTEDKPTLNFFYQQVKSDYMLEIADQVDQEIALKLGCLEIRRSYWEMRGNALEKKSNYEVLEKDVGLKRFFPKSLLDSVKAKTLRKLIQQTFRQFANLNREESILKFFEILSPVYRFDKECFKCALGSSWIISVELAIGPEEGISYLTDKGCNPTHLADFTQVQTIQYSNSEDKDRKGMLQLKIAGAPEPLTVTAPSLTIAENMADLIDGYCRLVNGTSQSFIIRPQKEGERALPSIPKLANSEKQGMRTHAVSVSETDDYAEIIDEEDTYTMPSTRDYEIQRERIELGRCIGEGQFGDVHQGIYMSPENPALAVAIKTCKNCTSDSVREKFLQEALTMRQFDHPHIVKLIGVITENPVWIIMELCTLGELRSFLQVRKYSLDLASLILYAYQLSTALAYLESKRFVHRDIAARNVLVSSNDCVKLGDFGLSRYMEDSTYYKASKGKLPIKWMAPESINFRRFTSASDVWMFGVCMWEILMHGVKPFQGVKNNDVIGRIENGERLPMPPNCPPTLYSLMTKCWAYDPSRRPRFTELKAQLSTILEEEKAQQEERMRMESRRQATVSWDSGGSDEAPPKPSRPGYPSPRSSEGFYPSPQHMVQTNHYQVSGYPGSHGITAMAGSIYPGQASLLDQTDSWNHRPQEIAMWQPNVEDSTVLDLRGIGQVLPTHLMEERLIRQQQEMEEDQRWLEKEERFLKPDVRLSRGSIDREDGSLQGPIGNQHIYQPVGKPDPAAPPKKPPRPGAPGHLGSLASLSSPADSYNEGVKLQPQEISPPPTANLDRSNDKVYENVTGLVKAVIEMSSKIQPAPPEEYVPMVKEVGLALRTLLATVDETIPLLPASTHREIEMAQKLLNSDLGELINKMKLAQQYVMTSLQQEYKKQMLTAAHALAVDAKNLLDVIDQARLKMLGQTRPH
Chain of Torsin-1A (Homo sapiens) (O14656 whole entry, looked up): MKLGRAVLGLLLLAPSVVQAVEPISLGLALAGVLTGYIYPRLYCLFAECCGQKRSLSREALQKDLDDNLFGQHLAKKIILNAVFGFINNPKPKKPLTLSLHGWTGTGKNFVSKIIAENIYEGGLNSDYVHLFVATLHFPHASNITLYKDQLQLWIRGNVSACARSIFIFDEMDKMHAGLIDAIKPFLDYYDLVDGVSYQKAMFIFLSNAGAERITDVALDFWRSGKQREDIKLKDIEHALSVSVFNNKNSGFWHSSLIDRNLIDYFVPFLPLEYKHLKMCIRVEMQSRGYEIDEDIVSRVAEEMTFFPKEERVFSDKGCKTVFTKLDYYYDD

Regarding `COc1ccc([Si](C)(C)[C@@H]2[C@@H](CCO)O[C@]3(C(=O)N(Cc4cccc(N5C(=O)c6cccc7cccc5c67)c4)c4ccccc43)[C@H]2C)cc1`, the composite z-score in experiment [1] is 1.06; in experiment [2], 0.848; in [3], -0.123; in [4], 0.136; in experiment [5], 0.004; in experiment [6], -0.0148. Further, the composite z-score is 0.626 with Lefty1; 0.0034 in experiment [8]; -0.101 in experiment [10]; -0.138 in [15]; -0.128 in experiment [16]; -0.516 with Torsin-1A (Homo sapiens) [17]. In addition, the composite z-score in the experiment with Torsin-1A (Homo sapiens) [18] is -0.252; in [19] it was 0.552. For the same compound, the z-score in [7] is -0.43; in experiment [9] it was -0.508 (inactive); in experiment [11], -5.93 (inactive); in experiment [12] it was 0.568 (inactive); in experiment [13] it was 7.33 (inactive); in experiment [14], -0.24 (inactive).
Consider `COCCOC(=O)N1C(=O)[C@@]2(c3cc(C#CC4(O)CCCCCC4)ccc31)[C@H](C(N)=O)[C@H]1C(=O)O[C@H](c3ccccc3)[C@H](c3ccccc3)N1[C@@H]2c1ccc(O)cc1`, for which the composite z-score in experiment [1] stood at 1.28; in [2] it was 1.17; in [3] it was 0.124; in experiment [4], 0.329; in experiment [5] it was 1.32; in [6], 0.869. Further, the composite z-score in the experiment on Lefty1 was 0.754; in experiment [8], 0.547; in experiment [10], 0.179; in experiment [15] it was 0.184; in experiment [16] it was -0.0645; with Torsin-1A (Homo sapiens) [17], -0.0243. Moreover, the composite z-score was determined as 0.0342 with Torsin-1A (Homo sapiens) [18] and 0.778 in experiment [19]. For the same compound, the z-score is -0.317 in experiment [7]; -1.4 (inactive) in experiment [9]; -1.02 (inactive) in experiment [11]; 0.00701 (inactive) in experiment [12]; 2.25 (inactive) in experiment [13]; 3.59 (inactive) in experiment [14].
Regarding `CC1CC/C=C\[C@H]2OC34C=CCN(CCN5CCOCC5)C(=O)[C@H]3N(CCO)C(=O)[C@@H]4C2C(=O)O1` (stereo not given in full), the composite z-score is 2.67 in experiment [1]; -0.959 in [2]; -0.583 in experiment [3]; 0.187 in [4]; -0.361 in [5]; -0.0989 in experiment [6]. Further, the composite z-score in the experiment with Lefty1 is -0.887; in experiment [8], -0.176; in experiment [10] it was -0.249; in [15] it was -0.638; in experiment [16], -0.178; with Torsin-1A (Homo sapiens) [17] it was 0.161. In addition, the composite z-score is 0.213 with Torsin-1A (Homo sapiens) [18] and -0.636 in [19]. The z-score in experiment [7] was -0.213; in experiment [9] it was 0.749 (inactive); in experiment [11], -0.894 (inactive); in experiment [12], 0.463 (inactive); in [13], -0.216 (inactive); in [14] it was -0.626 (inactive).
Consider `[N-]=[N+]=NCc1ccccc1C[C@@]1(C(=O)N2CCCCC2)N=C(c2ccc(OCCCO)cc2)O[C@@H]1c1ccccc1N=[N+]=[N-]`, for which the composite z-score in experiment [1] was 1.4; in experiment [2] it was 1.14; in experiment [3], 0.759; in [4] it was 0.769; in [5] it was 0.249; in [6], 0.157. Moreover, the composite z-score in the experiment on Lefty1 was -0.162; in experiment [8], 0.885; in [10], -0.269; in [15], 0.75; in [16] it was -0.209; with Torsin-1A (Homo sapiens) [17], 0.704. In addition, the composite z-score in the experiment with Torsin-1A (Homo sapiens) [18] was found to be 0.826; in [19] it was 0.0369. In addition, the z-score in experiment [7] was 1.25; in [9] it was -6.07 (inactive); in experiment [11] it was -3.28 (inactive); in [12], 1.48 (inactive); in experiment [13], 0.596 (inactive); in experiment [14], -1.16 (inactive).
As for `COCCCNC(=O)[C@@H]1c2ccccc2C(=O)N(Cc2ccccc2C(F)(F)F)[C@H]1c1ccc(CO)cc1`, the composite z-score in experiment [1] is -0.175; in experiment [2], 0.569; in experiment [3], 0.278; in experiment [4], -0.873; in experiment [5], -0.211; in experiment [6], -0.372. Besides, the composite z-score with Lefty1 was -0.295; in [8] it was -0.488; in experiment [10], 0.143; in [15] it was -0.194; in experiment [16] it was 0.0536; with Torsin-1A (Homo sapiens) [17], 0.285. Further, the figures for the composite z-score (with Torsin-1A (Homo sapiens) [18]; in experiment [19]) were 0.331 and 0.23, respectively. For the same compound, the z-score in experiment [7] is 2.81; in experiment [9] it was -1.26 (inactive); in [11], 0.442 (inactive); in experiment [12], 0.309 (inactive); in [13], -0.385 (inactive); in experiment [14], -1.45 (inactive).
Turning to `CC(=O)N1Cc2ccccc2C[C@]2(N=C(c3ccc(OCCCO)cc3)O[C@@H]2c2ccccc2)C1=O`, the composite z-score is 2.62 in experiment [1]; 1.2 in [2]; 0.552 in [3]; 0.654 in experiment [4]; 0.743 in [5]; 1.2 in [6]. The composite z-score stood at 0.036 in the experiment with Lefty1; 0.956 in experiment [8]; 0.865 in experiment [10]; 0.253 in experiment [15]; 0.12 in experiment [16]; 0.611 in the experiment with Torsin-1A (Homo sapiens) [17]. Also, the composite z-score worked out at 0.297 with Torsin-1A (Homo sapiens) [18] and 1.18 in experiment [19]. Also, the z-score was 0.638 in experiment [7]; -2 (inactive) in experiment [9]; -3.38 (inactive) in [11]; -0.497 (inactive) in experiment [12]; 1.13 (inactive) in [13]; 2.08 (inactive) in experiment [14].
